Results: the supplement of paper PMC10849652
Of roughly 7,900 targets only a part is listed; those with a hit were picked by preference. About 0.6% of all pairs of compound and target were hits.

Columns and labels:
Assay in all cases: log2 fold change, soluble protein after heating vs DMSO (PISA); higher = thermal stabilisation; K562 cells, 10 uM, 30 min; active = over 0.2 and 3.5 SD of the protein, either way, in both replicates (recomputed)
[1] = compound: COC1=CC=C(C=C1)CN2C=CC3=C2C=C(C=C3)C(=O)NO
In short: (§1)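 Values are thermal stability changes relative to control samples and are taken from duplicates. They are stated as log2 fold changes. Before quantification by TMTpro 16plex LC-MS/MS with equalised channel sums, K562 cells at 2×10^6 cells/mL were treated with 10 μM compound for 30 min, heated in aliquots for 3 min across 48°C-58°C, pooled, extracted in PBS with 0.5% NP-40 at 4°C, and centrifuged at 21,000xg for 90 min to give the soluble supernatant.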

filanesib = compound: CON(C)C(=O)N1N=C(c2cc(F)ccc2F)S[C@@]1(CCCN)c1ccccc1 [filanesib]
In short: as §1

zotarolimus = compound: CO[C@H]1C[C@@H]2CC[C@@H](C)[C@@](O)(O2)C(=O)C(=O)N2CCCC[C@H]2C(=O)O[C@H]([C@H](C)C[C@@H]2CC[C@H](n3cnnn3)[C@H](OC)C2)CC(=O)[C@H](C)/C=C(\C)[C@@H](O)[C@@H](OC)C(=O)[C@H](C)C[C@H](C)/C=C/C=C/C=C/1C [zotarolimus]
In short: as §1

idasanutlin = compound: COc1cc(C(=O)O)ccc1NC(=O)[C@@H]1N[C@@H](CC(C)(C)C)[C@](C#N)(c2ccc(Cl)cc2F)[C@H]1c1cccc(Cl)c1F [idasanutlin]
In short: as §1

alisertib = compound: COc1cc(Nc2ncc3c(n2)-c2ccc(Cl)cc2C(c2c(F)cccc2OC)=NC3)ccc1C(=O)O [alisertib]
In short: as §1

[2] = compound: COc1cc2nc(-c3cc(F)ccc3O)nc(N[C@@H]3CNC[C@H]3C(C)(C)O)c2cc1OC
In short: as §1

gefitinib = compound: COc1cc2ncnc(Nc3ccc(F)c(Cl)c3)c2cc1OCCCN1CCOCC1 [gefitinib]
In short: as §1

[3] = compound: COc1cccc2cc(-c3nc([C@H]4CC[C@H](C(=O)O)CC4)n4ncnc(N)c34)[nH]c12
In short: as §1

lapatinib = compound: CS(=O)(=O)CCNCc1ccc(-c2ccc3ncnc(Nc4ccc(OCc5cccc(F)c5)c(Cl)c4)c3c2)o1 [lapatinib]
In short: as §1

pictilisib = compound: CS(=O)(=O)N1CCN(Cc2cc3nc(-c4cccc5[nH]ncc45)nc(N4CCOCC4)c3s2)CC1 [pictilisib]
In short: as §1

[4] = compound: CS(=O)(=O)c1ccc(-c2cnc(N)c(C(=O)Nc3ccccc3)n2)cc1
In short: as §1

crizotinib = compound: C[C@@H](Oc1cc(-c2cnn(C3CCNCC3)c2)cnc1N)c1c(Cl)ccc(F)c1Cl [crizotinib]
In short: as §1

[5] = compound: C[C@@H]1COCCN1C2=NC(=NC(=C2)C3(CC3)S(=O)(=O)C)C4=C5C=CNC5=CC=C4
In short: as §1

[6] = compound: C[C@H](C1=CC=C(C=C1)C(=O)NC2=C3C=CNC3=NC=C2)N
In short: as §1

duvelisib = compound: C[C@H](Nc1ncnc2nc[nH]c12)c1cc2cccc(Cl)c2c(=O)n1-c1ccccc1 [duvelisib]
In short: as §1

gandotinib = compound: Cc1cc(Nc2cc(CN3CCOCC3)c3nc(C)c(Cc4ccc(Cl)cc4F)n3n2)n[nH]1 [gandotinib]
In short: as §1

tozasertib = compound: Cc1cc(Nc2cc(N3CCN(C)CC3)nc(Sc3ccc(NC(=O)C4CC4)cc3)n2)n[nH]1 [tozasertib]
In short: as §1

[7] = compound: Cc1cc(SCc2sc(-c3ccc(C(F)(F)F)cc3)nc2C)ccc1OCC(=O)O
In short: as §1

doramapimod = compound: Cc1ccc(-n2nc(C(C)(C)C)cc2NC(=O)Nc2ccc(OCCN3CCOCC3)c3ccccc23)cc1 [doramapimod]
In short: as §1

ispinesib = compound: Cc1ccc(C(=O)N(CCCN)[C@@H](c2nc3cc(Cl)ccc3c(=O)n2Cc2ccccc2)C(C)C)cc1 [ispinesib]
In short: as §1

Measured: log2 fold change

TRMT61A (UniProt Q96FX7)
UniProt Q96FX7, sequence (Q96FX7 whole entry, looked up): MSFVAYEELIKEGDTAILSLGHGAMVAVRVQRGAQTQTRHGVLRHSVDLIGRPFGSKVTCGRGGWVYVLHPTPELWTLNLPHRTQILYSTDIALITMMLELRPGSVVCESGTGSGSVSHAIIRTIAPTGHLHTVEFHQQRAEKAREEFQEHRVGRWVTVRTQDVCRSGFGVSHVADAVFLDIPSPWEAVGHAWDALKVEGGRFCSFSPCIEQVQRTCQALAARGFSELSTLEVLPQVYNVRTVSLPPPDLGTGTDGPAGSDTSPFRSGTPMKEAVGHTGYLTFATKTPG
inactive: [1] 0.083 | filanesib 0.136 | zotarolimus 0.077 | idasanutlin 0.025 | alisertib -0.017 | [2] -0.192 | gefitinib -0.051 | [3] -0.057 | lapatinib 0.03 | pictilisib -0.18 | [4] -0.017 | crizotinib -0.046 | [5] -0.201 | [6] 0.168 | duvelisib -0.004 | gandotinib 0.168 | tozasertib -0.016 | [7] 0.106 | doramapimod 0.011 | ispinesib -0.093

USO1 isoform 2 (UniProt O60763)
UniProt O60763, sequence (O60763 whole entry, looked up): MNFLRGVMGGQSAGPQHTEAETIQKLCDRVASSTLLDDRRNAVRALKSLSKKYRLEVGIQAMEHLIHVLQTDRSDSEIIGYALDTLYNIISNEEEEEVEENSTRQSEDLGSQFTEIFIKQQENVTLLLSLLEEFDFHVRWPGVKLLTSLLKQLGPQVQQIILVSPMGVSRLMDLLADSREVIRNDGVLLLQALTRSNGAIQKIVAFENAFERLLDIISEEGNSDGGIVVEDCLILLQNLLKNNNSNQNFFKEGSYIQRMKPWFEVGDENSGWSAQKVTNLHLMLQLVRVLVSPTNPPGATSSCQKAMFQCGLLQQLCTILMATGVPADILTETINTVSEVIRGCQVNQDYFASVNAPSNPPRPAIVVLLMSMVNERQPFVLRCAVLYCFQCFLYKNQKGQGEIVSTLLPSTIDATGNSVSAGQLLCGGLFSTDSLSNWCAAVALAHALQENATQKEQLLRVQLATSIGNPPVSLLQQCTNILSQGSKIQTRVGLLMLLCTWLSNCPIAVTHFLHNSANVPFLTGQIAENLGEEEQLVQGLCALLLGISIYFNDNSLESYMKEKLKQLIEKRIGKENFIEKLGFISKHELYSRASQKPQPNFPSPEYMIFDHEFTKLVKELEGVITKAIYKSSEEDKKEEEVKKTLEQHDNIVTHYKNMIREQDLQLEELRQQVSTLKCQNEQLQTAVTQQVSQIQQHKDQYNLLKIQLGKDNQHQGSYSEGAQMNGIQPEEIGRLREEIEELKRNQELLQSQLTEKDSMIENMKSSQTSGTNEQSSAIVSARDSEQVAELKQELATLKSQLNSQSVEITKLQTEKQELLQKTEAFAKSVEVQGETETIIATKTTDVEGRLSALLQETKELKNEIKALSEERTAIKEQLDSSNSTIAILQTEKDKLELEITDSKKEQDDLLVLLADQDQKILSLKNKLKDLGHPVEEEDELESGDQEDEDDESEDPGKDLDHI
inactive: [1] 0.009 | filanesib -0.054 | zotarolimus 0.034 | idasanutlin -0.054 | alisertib -0.037 | [2] -0.031 | gefitinib 0.003 | [3] 0.01 | lapatinib 0.016 | pictilisib 0.014 | [4] 0.001 | crizotinib -0.031 | [5] 0.05 | [6] -0.068 | duvelisib -0.023 | gandotinib -0.062 | tozasertib 0.029 | [7] 0.052 | doramapimod -0.019 | ispinesib 0.012

VTA1 (UniProt Q9NP79)
UniProt Q9NP79, sequence (Q9NP79 whole entry, looked up): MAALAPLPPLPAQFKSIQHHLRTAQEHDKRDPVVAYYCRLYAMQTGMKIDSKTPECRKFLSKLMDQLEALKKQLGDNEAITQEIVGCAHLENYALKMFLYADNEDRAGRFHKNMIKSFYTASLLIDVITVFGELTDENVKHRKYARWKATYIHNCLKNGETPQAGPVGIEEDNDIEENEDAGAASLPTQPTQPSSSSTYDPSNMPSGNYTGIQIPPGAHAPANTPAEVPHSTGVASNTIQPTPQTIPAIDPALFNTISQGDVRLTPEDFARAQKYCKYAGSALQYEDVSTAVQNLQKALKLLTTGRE
inactive: [1] -0.01 | filanesib -0.033 | zotarolimus 0.044 | idasanutlin -0.094 | alisertib -0.014 | [2] 0.056 | gefitinib -0.003 | [3] -0.008 | lapatinib -0.014 | pictilisib 0.006 | [4] 0.032 | crizotinib -0.049 | [5] 0.056 | [6] -0.019 | duvelisib 0.019 | gandotinib -0.127 | tozasertib 0.004 | [7] 0.057 | doramapimod -0.021 | ispinesib -0.014

UGGT1 (UniProt Q9NYU2)
UniProt Q9NYU2, sequence (Q9NYU2 whole entry, looked up): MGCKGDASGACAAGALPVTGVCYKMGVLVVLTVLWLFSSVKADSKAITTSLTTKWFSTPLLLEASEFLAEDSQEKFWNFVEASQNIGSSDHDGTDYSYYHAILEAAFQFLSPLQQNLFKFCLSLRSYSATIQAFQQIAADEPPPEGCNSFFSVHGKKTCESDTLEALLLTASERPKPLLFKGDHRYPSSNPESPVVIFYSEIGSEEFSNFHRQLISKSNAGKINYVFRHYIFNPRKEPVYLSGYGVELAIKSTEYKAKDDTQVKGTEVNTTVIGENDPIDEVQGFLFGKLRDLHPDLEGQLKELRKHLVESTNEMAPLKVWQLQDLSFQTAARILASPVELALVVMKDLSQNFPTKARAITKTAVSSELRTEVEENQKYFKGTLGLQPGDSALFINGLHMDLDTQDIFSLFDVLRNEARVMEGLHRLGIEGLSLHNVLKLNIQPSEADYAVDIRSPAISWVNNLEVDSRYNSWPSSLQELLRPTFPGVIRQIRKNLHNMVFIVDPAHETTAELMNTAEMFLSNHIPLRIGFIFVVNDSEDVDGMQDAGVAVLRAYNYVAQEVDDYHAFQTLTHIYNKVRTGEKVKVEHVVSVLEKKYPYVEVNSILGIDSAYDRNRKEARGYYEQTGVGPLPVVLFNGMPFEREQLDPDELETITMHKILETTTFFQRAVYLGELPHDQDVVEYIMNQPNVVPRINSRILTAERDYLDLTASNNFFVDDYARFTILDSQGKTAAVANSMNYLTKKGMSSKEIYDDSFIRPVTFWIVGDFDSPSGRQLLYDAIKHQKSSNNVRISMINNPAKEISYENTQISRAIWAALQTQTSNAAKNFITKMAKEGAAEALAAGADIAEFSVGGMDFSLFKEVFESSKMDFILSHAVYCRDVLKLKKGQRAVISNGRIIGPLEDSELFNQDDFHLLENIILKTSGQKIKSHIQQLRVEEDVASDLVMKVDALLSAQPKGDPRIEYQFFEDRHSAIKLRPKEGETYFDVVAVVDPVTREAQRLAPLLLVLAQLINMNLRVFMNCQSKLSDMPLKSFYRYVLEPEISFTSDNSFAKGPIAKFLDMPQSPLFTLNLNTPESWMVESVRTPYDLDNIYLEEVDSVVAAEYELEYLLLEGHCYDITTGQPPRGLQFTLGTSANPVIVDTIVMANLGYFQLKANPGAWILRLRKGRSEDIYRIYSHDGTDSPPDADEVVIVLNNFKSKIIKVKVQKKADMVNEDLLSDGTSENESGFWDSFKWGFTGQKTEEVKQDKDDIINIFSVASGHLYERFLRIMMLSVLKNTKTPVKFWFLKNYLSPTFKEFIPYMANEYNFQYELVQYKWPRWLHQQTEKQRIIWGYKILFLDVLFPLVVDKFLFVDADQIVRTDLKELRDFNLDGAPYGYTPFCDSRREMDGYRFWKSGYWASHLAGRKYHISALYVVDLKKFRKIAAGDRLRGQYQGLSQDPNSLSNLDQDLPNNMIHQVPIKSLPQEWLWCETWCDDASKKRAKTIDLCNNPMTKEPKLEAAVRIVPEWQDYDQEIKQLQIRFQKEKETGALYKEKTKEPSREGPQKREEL
inactive: [1] -0.041 | filanesib -0.008 | zotarolimus 0.012 | idasanutlin -0.014 | alisertib -0.07 | [2] 0.009 | gefitinib -0.006 | [3] -0.01 | lapatinib 0.035 | pictilisib -0.005 | [4] 0.013 | crizotinib 0 | [5] 0.012 | [6] 0.009 | duvelisib -0.005 | gandotinib 0.005 | tozasertib 0.008 | [7] 0.016 | doramapimod 0.017 | ispinesib 0.012

XRCC5 (UniProt P13010)
UniProt P13010, sequence (P13010 whole entry, looked up): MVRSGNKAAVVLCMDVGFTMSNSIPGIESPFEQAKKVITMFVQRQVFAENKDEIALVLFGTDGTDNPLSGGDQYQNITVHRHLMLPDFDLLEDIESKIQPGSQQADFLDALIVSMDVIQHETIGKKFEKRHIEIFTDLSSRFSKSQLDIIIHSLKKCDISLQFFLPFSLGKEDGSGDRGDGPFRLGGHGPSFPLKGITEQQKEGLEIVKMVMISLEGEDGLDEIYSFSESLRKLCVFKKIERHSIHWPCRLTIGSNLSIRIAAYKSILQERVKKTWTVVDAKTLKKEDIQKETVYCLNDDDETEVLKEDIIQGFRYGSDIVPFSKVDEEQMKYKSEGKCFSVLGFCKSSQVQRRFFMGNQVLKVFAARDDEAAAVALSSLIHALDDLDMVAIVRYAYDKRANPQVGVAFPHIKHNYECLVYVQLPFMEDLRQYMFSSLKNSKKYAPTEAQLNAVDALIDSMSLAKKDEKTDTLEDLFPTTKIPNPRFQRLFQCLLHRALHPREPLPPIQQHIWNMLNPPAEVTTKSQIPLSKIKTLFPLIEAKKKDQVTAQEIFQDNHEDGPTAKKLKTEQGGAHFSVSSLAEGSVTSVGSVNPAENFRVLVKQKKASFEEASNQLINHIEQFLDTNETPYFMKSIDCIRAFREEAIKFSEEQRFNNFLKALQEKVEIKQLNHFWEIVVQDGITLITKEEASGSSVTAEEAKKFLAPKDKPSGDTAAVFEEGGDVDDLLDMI
inactive: [1] 0.19 | filanesib -0.049 | zotarolimus 0.087 | idasanutlin 0.014 | alisertib 0.061 | [2] -0.232 | gefitinib 0.076 | [3] -0.087 | lapatinib 0.024 | pictilisib -0.047 | [4] 0.037 | crizotinib -0.086 | [5] 0.047 | [6] 0.077 | duvelisib -0.017 | gandotinib -0.001 | tozasertib 0.177 | [7] 0.179 | doramapimod 0.064 | ispinesib -0.16

TXNRD1 (UniProt Q16881)
inactive: [1] 0.018 | filanesib -0.101 | zotarolimus 0.006 | idasanutlin -0.144 | alisertib -0.012 | [2] -0.023 | gefitinib 0.026 | [3] 0.052 | lapatinib -0.055 | pictilisib 0.062 | [4] 0.075 | crizotinib -0.043 | [5] 0.079 | [6] -0.053 | duvelisib 0.047 | gandotinib -0.045 | tozasertib -0.036 | [7] -0.007 | doramapimod -0.028 | ispinesib -0.009

TRMT10C (UniProt Q7L0Y3)
UniProt Q7L0Y3, sequence (Q7L0Y3 whole entry, looked up): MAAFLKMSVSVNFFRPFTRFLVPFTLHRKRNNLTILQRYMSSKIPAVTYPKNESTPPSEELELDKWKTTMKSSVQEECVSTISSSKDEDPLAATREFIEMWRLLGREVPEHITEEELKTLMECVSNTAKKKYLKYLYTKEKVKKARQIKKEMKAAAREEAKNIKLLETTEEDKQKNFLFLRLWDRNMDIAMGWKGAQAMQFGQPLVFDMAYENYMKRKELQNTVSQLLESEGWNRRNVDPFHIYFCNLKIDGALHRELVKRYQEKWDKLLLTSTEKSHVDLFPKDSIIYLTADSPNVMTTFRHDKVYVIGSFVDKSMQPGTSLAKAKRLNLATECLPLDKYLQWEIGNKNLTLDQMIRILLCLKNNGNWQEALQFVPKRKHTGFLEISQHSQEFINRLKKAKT
inactive: [1] -0.045 | filanesib -0.031 | zotarolimus 0.016 | idasanutlin -0.107 | alisertib -0.033 | [2] 0.018 | gefitinib 0.039 | [3] 0.005 | lapatinib -0.033 | pictilisib 0.007 | [4] 0.045 | crizotinib 0.03 | [5] 0.109 | [6] -0.013 | duvelisib 0.024 | gandotinib -0.072 | tozasertib 0 | [7] 0.069 | doramapimod -0.008 | ispinesib 0.017

U2AF2 (UniProt P26368)
UniProt P26368, sequence (P26368 whole entry, looked up): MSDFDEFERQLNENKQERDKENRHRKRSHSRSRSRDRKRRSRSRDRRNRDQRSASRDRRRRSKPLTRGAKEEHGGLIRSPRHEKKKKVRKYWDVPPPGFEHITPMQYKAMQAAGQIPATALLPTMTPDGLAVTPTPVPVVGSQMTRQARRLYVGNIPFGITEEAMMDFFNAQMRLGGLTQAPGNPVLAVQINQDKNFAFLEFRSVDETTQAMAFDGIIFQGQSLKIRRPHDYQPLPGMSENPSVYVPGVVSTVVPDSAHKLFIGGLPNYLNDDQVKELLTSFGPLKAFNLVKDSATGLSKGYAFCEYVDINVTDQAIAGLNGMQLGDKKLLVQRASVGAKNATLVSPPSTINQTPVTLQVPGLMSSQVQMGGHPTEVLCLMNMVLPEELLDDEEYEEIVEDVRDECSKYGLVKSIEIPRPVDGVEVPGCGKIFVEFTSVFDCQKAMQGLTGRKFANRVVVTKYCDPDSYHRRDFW
inactive: [1] 0.038 | filanesib 0.071 | zotarolimus 0.018 | idasanutlin 0.042 | alisertib -0.089 | [2] 0.014 | gefitinib 0.028 | [3] 0.074 | lapatinib -0.013 | pictilisib 0.013 | [4] 0.036 | crizotinib -0.101 | [5] 0.057 | [6] -0.101 | duvelisib -0.029 | gandotinib 0.036 | tozasertib 0.008 | [7] 0.063 | doramapimod -0.006 | ispinesib 0.014
